This is an account of results in PubChem BioAssay (EPA / NIEHS).

Read-out in test [1]: Intercellular Adhesion Molecule 1 (ICAM1), ICAM1 (gene 3383)
The test is described as follows: BSK_hDFCGF_ICAM1: BioMAP Diversity Plus: hDFCGF Assay for Intercellular Adhesion Molecule 1 (ICAM1) Biomarker Activity (AID 2284287). The settings on record: primary human foreskin fibroblasts. In a few lines:
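ICAM-1 ELISA readout 24 h after dosing, DMSO as baseline, in human dermal foreskin fibroblast cultures. Cytotoxicity checked in parallel wells by SRB staining (0.1% SRB, 10% TCA fixation, 560 nm).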

Read-out in test [2]: TIMP metallopeptidase inhibitor 2 (TIMP2), TIMP2 (gene 7077)
Put plainly: BSK_hDFCGF_TIMP2: BioMAP Diversity Plus: hDFCGF Assay for TIMP metallopeptidase inhibitor 2 (TIMP2) Biomarker Activity (AID 2284289). As to conditions: primary human foreskin fibroblasts. In a few lines: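 Primary human foreskin fibroblasts in the hDFCGF system, dosed for 24 h; TIMP-2 level measured by ELISA, fitted in the positive direction against DMSO; cytotoxicity checked in parallel by sulforhodamine B total protein staining.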

Read-out in test [3]: Thrombomodulin, THBD (gene 7056)
The test is described as follows: BSK_LPS_Thrombomodulin: BioMAP Diversity Plus: LPS Assay for Thrombomodulin Biomarker Activity (AID 2284296). The settings on record: primary human HUVEC with PBMC. Summed up:
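Thrombomodulin on the surface of LPS-activated endothelial/PBMC co-cultures was quantified by ELISA at 24 hours post-dosing, with DMSO as baseline. Parallel SRB total-protein staining flagged overt cytotoxicity.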

Read-out in test [4]: CD69, CD69 (gene 969)
Put plainly: BSK_LPS_CD69: BioMAP Diversity Plus: LPS Assay for CD69 Biomarker Activity (AID 2284303). As to conditions: primary human HUVEC with PBMC. Summed up: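 CD69 surface levels were read by ELISA after 24 h chemical treatment of an LPS-stimulated HUVEC plus PBMC co-culture; positive-direction fit against DMSO vehicle.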

The nature of test [5]: IUF_NPC2c_oligodendrocyte_migration_120hr: Leibniz Research Institute for Environmental Medicine (IUF) 120-hour Neural Progenitor Cell Migration Assay for Oligodendrocyte Migration (NPC2c) (AID 2284297).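 Further: O4-positive oligodendrocyte migration distance divided by radial glia migration distance.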 Summed up:
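Using fetal brain neural progenitor spheres differentiating in N2 medium at 37C, compounds were present for 120 h. Oligodendrocyte migration distance, normalized to radial glia migration, was measured from imaged O4 staining.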

A short description of test [6]: IUF_NPC2a_radial_glia_migration_120hr: Leibniz Research Institute for Environmental Medicine (IUF) 120-hour Neural Progenitor Cell Migration Assay for Radial Glia Migration (NPC2a) (AID 2284298). Summed up: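 Exposure of 0.3 mm primary hNPC spheres runs day 0 to 120 h with a half-volume medium change at day 3. Fixed cells get Hoechst staining; high-content analysis of nuclear positions yields radial glia migration distance per well, compared against DMSO controls.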

The nature of test [7]: IUF_NPC2a_radial_glia_migration_72hr: Leibniz Research Institute for Environmental Medicine (IUF) 72-hour Neural Progenitor Cell Migration Assay for Radial Glia Migration (NPC2a) (AID 2284299). In a few lines: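 Radial glia migration (µm, sphere core edge to migration front, four directions averaged) from brightfield images at 72 h; hNPC spheres differentiating on PDL/laminin in N2 medium, compound exposure at 7 concentrations from plating.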

The nature of test [8]: IUF_NPC2b_neuronal_migration_120hr: Leibniz Research Institute for Environmental Medicine (IUF) 120-hour Neural Progenitor Cell Migration Assay for Neuron Migration (NPC2b) (AID 2284300). Summed up: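 Fetal human NPC spheres migrate on PDL/laminin during 120 h compound treatment; neuronal migration distance, glia-normalized, scored versus DMSO control.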
Test [9] can be described thus: IUF_NPC3_neuronal_differentiation_120hr: Leibniz Research Institute for Environmental Medicine (IUF) 120-hour Neuronal Differentiation Assay (NPC3) (AID 2284301). In a few lines: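 hNPC spheres, PDL/laminin, DMEM/F12 3:1 + 1% N2, 37C, 5% CO2; 7 concentrations + solvent control, 5 d exposure, half-change day 3. Fix 120 h; TUBB3/Hoechst ICC, CNN neuron calling; % neurons vs nuclei, DMSO-normalized.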

Test [10] in a line: IUF_NPC4_neurite_length_120hr: Leibniz Research Institute for Environmental Medicine (IUF) 120-hour Neuronal Morphology Assay for Neurite Length (NPC4) (AID 2284302). Summed up:
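hNPC spheres (0.3 mm, fetal brain GW 16-19) on PDL/laminin, DMEM:F12 3:1 + 1% N2, 37C 5% CO2; 7 concs + solvent control, day 0-5, half medium change d3; fix 120 h, TUBB3 ICC, mean neurite length um vs DMSO.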

Test [11] in a line: IUF_NPC5_oligodendrocyte_differentiation_120hr: Leibniz Research Institute for Environmental Medicine (IUF) 120-hour Oligodendrocyte Differentiation Assay (NPC5) (AID 2284304; active means hit-call score of the fitted dose curve at least 0.9, where 1 is the maximum;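 further: primary human fetal neural progenitor spheres plated to migrate and differentiate; share of O4-positive cells among Hoechst nuclei found by CNN image analysis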). Summed up:
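After plating on poly-D-lysine/laminin, fetal-derived hNPC spheres differentiated for 120 h at 37C in compound-containing N2 medium, refreshed by half on day 3. O4 immunostaining over Hoechst nuclei in the migration zone gave oligodendrocyte percentage relative to DMSO.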

The nature of test [12]: IUF_NPC4_neurite_area_120hr: Leibniz Research Institute for Environmental Medicine (IUF) 120-hour Neuronal Morphology Assay for Neurite Area (NPC4) (AID 2284305; active means hit-call score of the fitted dose curve at least 0.9, where 1 is the maximum). Summed up:
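hNPC spheres on PDL/laminin, N2 medium, 37C/5% CO2; dosed day 0, half-medium refresh day 3; fixed 120 h; TUBB3/Hoechst ICC, high-content imaging; neurite area = mean pixels per neuron (nuclei excluded); DMSO baseline, max 0.1%.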

Read-out in test [13]: Vascular cell adhesion molecule 1 (VCAM1), VCAM1 (gene 7412)
Put plainly: BSK_IMphg_VCAM1: BioMAP Diversity Plus: IMphg Assay for Vascular cell adhesion molecule 1 (VCAM1) Biomarker Activity (AID 2284286). The settings on record: primary human endothelial cells with macrophages. Summed up: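 ELISA read-out of VCAM-1 on venular endothelial cell/macrophage co-cultures at 24 h post-treatment, with DMSO as baseline and positive-direction fitting. Parallel sulforhodamine B total-protein staining (560 nm) served as the overt cytotoxicity measure.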

Read-out in test [14]: CD40, CD40 (gene 958)
Put plainly: BSK_IMphg_CD40: BioMAP Diversity Plus: IMphg Assay for CD40 Biomarker Activity (AID 2284288). As to conditions: primary human endothelial cells with macrophages. Summed up:
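ELISA read-out of cell-surface CD40 at 24 h in human venular endothelial cell/macrophage co-cultures. Activity fitted in the positive direction against DMSO; parallel SRB staining (560 nm) gauges overt cytotoxicity.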

Read-out in test [15]: Interleukin-1 alpha (IL1a), IL1A (gene 3552)
Put plainly: BSK_IMphg_IL1a: BioMAP Diversity Plus: IMphg Assay for Interleukin-1 alpha (IL1a) Biomarker Activity (AID 2284290). As to conditions: primary human endothelial cells with macrophages. In a few lines:
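IL-1α is quantified by ELISA at 24 h in the endothelial/macrophage IMphg co-culture, with gain of signal fitted relative to DMSO. Parallel SRB total-protein staining flags overt toxicity.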

Read-out in test [16]: E-selectin (Homo sapiens) (UniProt P16581)
Put plainly: BSK_IMphg_ESelectin: BioMAP Diversity Plus: IMphg Assay for Eselectin Biomarker Activity (AID 2284291). As to conditions: primary human endothelial cells with macrophages. In a few lines: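 Analysed against DMSO baseline in the positive fitting direction, this endpoint is an ELISA read of E-selectin. It comes from human venular endothelial cells co-cultured with macrophages, sampled 24 h post-dose.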

A short description of test [17]: BSK_IMphg_SRB: Viability Assessment in the BioMAP Diversity Plus: IMphg Assay (AID 2284292).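 Further: measured one day after compound addition.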 The settings on record: primary human endothelial cells with macrophages. In a few lines:
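SRB viability endpoint: cultures of human endothelial cells plus macrophages fixed with 10% TCA, stained with 0.1% SRB, read at 560 nm 24 h post-dosing. Only gain-of-signal fitted, relative to DMSO.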

Read-out in test [18]: Macrophage colony-stimulating factor (MCSF), CSF1 (gene 1435)
The test is described as follows: BSK_IMphg_MCSF: BioMAP Diversity Plus: IMphg Assay for Macrophage colony-stimulating factor (MCSF) Biomarker Activity (AID 2284293). The settings on record: primary human endothelial cells with macrophages. Summed up:
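M-CSF was measured by ELISA in human venular endothelial cell/macrophage co-cultures dosed for 24 hours. Sulforhodamine B staining of parallel cultures assessed cytotoxicity; data fitted against DMSO baseline.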

Read-out in test [19]: Interleukin-10 (IL10), IL10 (gene 3586)
The test is described as follows: BSK_IMphg_IL10: BioMAP Diversity Plus: IMphg Assay for Interleukin-10 (IL10) Biomarker Activity (AID 2284294). The settings on record: primary human endothelial cells with macrophages. Summed up: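 IL-10 read by ELISA after 24 h chemical exposure of primary human venular endothelial cell/macrophage cocultures, with DMSO as baseline. Parallel SRB staining (560 nm) gauged overt cytotoxicity.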

Test [20] can be described thus: BSK_IMphg_SRB.Mphg: Macrophage Viability Assessment in the BioMAP Diversity Plus: IMphg Assay (AID 2284295). The settings on record: primary human endothelial cells with macrophages. Summed up: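 Cytotoxicity read-out: parallel cultures fixed with 10% TCA, stained with 0.1% sulforhodamine B, read at 560 nm. System combines venular endothelium and macrophages; sampled 24 h post-dosing, fitted positively relative to DMSO control.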

Several values for one entry are separate records, joined by “and”; a condition that tells them apart may be missing. Equal values may be shown once. Records with an inconclusive call do not appear. More than one record can exist for a structure, and the calls need not agree. Activity calls are given as the source filed them. How the source made its calls, unless noted: active means hit-call score of the fitted dose curve at least 0.9, where 1 is the maximum; inactive means score below 0.9.

Sequence of E-selectin (Homo sapiens) (P16581 whole entry, looked up): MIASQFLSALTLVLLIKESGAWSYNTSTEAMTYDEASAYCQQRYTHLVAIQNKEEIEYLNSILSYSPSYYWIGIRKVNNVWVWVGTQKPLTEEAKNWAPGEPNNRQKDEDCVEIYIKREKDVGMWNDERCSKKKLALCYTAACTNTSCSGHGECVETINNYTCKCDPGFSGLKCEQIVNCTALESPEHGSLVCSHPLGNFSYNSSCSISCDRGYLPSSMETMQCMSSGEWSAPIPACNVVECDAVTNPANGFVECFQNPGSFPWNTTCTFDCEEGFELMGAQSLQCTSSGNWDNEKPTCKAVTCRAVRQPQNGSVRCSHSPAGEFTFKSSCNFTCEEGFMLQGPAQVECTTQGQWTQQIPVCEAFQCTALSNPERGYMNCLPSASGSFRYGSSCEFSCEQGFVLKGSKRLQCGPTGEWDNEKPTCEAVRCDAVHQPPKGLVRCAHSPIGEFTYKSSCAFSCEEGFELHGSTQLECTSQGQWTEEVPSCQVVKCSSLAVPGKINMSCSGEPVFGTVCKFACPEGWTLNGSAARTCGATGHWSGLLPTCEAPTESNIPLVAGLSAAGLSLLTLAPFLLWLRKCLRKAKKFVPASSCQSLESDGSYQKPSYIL

Regarding `CC(=O)c1ccc(C)cc1`, the outcome in test [1], in test [2], in test [3] and in test [4] was inactive.

Turning to `c1ccc(OCCOc2ccccc2)cc1`, the outcome in [1], in test [2], in test [3] and in [4] was inactive. The values for the half-maximal activity concentration (AC50) in test [2] and in test [3] were 3.6 µM (active) and 12.3 µM (active), respectively.

Turning to `N[C@@H](CCC(=O)O)C(=O)O`, the call in test [5], in test [6], in [7], in test [8], in [9] and in test [10] was inactive. Further, the result in test [11] and in [12] was inactive.

In the case of `CCCCC(CC)COC(=O)COc1ccc(Cl)cc1C` (stereo unspecified), the molecule was called inactive in test [5], in test [6], in [7], in [8], in test [9] and in test [10]. For the same molecule, in test [12], the call was inactive.

Take `C=C(F)C(=O)OC(C(F)(F)F)C(F)(F)F`: the outcome in [13], in test [1], in [14], in test [2], in [15] and in [16] was inactive. Moreover, the result in test [17], in test [18], in [19], in test [20], in [3] and in test [4] was inactive. Moreover, the AC50 in test [14] is 5.95 µM (active).

For the molecule `CCCO[Si](OCCC)(OCCC)OCCC`, the result in [1], in [2], in test [3] and in test [4] was inactive.

On to `O=S(=O)(O)C(F)(F)C(F)(F)OC(F)(F)C(F)(F)F`, for which the outcome in test [13], in test [1], in [14], in [2], in test [15] and in test [16] was inactive. Further, the result in test [17], in [18], in test [20], in [3] and in test [4] was inactive. In addition, the AC50 in test [19] is 47.8 µM (active) and 44.1 µM (active).

On to `O=C(O)C(F)(F)C(F)(F)C(F)(F)C(F)(F)C(F)(F)C(F)(F)C(F)(F)C(F)F`, for which the result in test [13], in [1], in test [14], in [2], in test [15] and in test [16] was inactive. Besides, the outcome in test [17], in [18], in test [20], in [3] and in test [4] was inactive. For the same molecule, the half-maximal activity concentration (AC50) in [19] was 47.1 µM (active) and 57.5 µM (active).
